From PubChem BioAssay (NCATS)
Inconclusive results are not listed. The source made the active and inactive calls. The call rests on the fitted dose curve.

Target: Vitamin D3 receptor (Homo sapiens) (UniProt P11473)
Assay: qHTS assay for small molecule antagonists of vitamin D receptor signaling (AID 588541);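 further: receptor activated by calcitriol during compound treatment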
Conditions: HEK293T VDR-UAS-bla, beta-lactamase ratio, antagonist mode; series mostly up to 76.7 µM
Source text: NIH Chemical Genomics Center [NCGC]
U.S. Environmental Protection Agency [EPA]
National Institutes of Environmental Health Sciences [NIEHS]
National Toxicology Program [NTP]
The Vitamin D receptor (VDR) is a member of nuclear hormone receptor superfamily and it plays a critical role in calcium homeostasis and bone metabolism. It plays a role in inducing cell differentiation, inhibiting cell growth and in thrombogenicity. So, VDR that mediates these effects represents a pharmacological target in prevention and treatment of hyperproliferative malignancies, such as cancer and psoriasis, cardiovascular, immunological, inflammatory and renal diseases etc.
NCGC Assay Protocol Summary
Using a beta-lactamase reporter-gene under control of Vitamin D receptor (VDR) response element, a cell-based assay [GeneBLAzer (VDR -UAS-bla assay developed by Invitrogen] was used to measure VDR ligands signaling. GeneBLAzer VDR -UAS-bla HEK293T cells were used with assay medium containing 2% charcoal-stripped FBS. The assay was performed in clear bottom black Greiner 1536-well plates. Library compounds were measured for their ability to inhibit the reporter gene activity. Compounds were screened in a titration series in 1536-well format. The fluorescence intensity (405 nm excitation, 460/530 nm emission) was measured using an EnVision plate reader. Data was normalized relative to 1-alpha,25-Dihydroxy vitaminD3 control (50 nM, 100%) and DMSO only wells (basal, 0%). Concentration-response titration points for each compound were fitted to the Hill equation yielding concentrations of half-maximal inhibition (IC50) and maximal response (efficacy) values.
qHTS protocol for VDR beta-lactamase assay in antagonist mode
[Step] [Parameter] [Value] [Description]
1. Reagent; 5 uL; 2000 cells/well
2. Incubation; 37 C for 5 hrs
4. Controls (DMSO); 23 nL,
5. Agonist (Stimulator); 1uL; 1-alpha,25-Dihydroxy vitaminD3 at 50 nM and 3 nM final concentrations
6. Incubation; 37 C for 16 hrs
7. Detection reagent; 1 uL of CCF4-dye
8. Incubation; RT for 2 hrs
9. Detection; Fluorescence; Envision plate reader

Vitamin D3 receptor (Homo sapiens), sequence (P11473 whole entry, looked up): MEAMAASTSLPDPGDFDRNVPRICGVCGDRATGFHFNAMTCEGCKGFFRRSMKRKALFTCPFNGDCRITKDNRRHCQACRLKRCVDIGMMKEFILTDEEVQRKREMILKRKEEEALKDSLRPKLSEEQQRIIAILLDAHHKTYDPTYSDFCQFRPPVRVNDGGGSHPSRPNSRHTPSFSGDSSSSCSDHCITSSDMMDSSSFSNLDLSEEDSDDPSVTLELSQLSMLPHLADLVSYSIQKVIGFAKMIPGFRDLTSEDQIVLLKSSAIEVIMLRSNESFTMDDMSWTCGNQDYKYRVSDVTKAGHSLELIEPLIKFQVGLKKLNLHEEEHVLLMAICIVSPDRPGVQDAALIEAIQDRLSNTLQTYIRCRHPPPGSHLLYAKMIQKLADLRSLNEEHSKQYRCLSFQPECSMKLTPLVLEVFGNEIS

| Compound | outcome |
| --- | --- |
| CCc1nc(N)nc(N)c1-c1ccc(Cl)cc1 | inactive |
| CC1(C)NC(=O)N(c2ccc([N+](=O)[O-])c(C(F)(F)F)c2)C1=O | inactive |
| CCCCC(CC)COC(=O)C(C#N)=C(c1ccccc1)c1ccccc1 (configuration not stated) | inactive |
| NS(=O)(=O)c1cc(C(=O)O)c(NCc2ccco2)cc1Cl | inactive |
| CNC[C@H](O)c1ccc(O)c(O)c1 | inactive |
| COc1cc(OC)c(C(=O)CCCN2CCCC2)c(OC)c1 | inactive |
| COc1c2occc2cc2ccc(=O)oc12 | inactive |
| CS(=O)(=O)OCCCCOS(C)(=O)=O | inactive |
| N[C@@H](Cc1cc(I)c(Oc2cc(I)c(O)c(I)c2)c(I)c1)C(=O)O | inactive |
| Nc1nc(Cl)nc2c1ncn2[C@H]1C[C@H](O)[C@@H](CO)O1 | inactive |
| c1ccc2[nH]c(-c3cscn3)nc2c1 | inactive |
| O=c1c(O)c(-c2ccc(O)cc2O)oc2cc(O)cc(O)c12 | inactive |
